Source: PubChem BioAssay (NCI)
About 83,000 compounds went through this panel and 20% of them were active in at least one assay; those are over-represented in the sample as a whole.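 Negative percent growth values reflect cell death: -40 means 40% of the cells present at the start died, and -100 means all died.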 Activity calls are given as the source filed them. Rule for the calls: active = growth percent below 10; inactive = the rest.

Legend:
Assay in all cases: NCI-60 one-dose screen, 48 h (100 = growth as untreated, 0 = no growth, -100 = all killed)
Settings in all cases: 10 µM
NCI-H23 lung = system: NCI-H23 lung
NCI-H226 lung = system: NCI-H226 lung
NCI-H322M lung = system: NCI-H322M lung
HOP-62 NSCLC = system: HOP-62 NSCLC
NCI-H460 lung = system: NCI-H460 lung
NCI-H522 lung = system: NCI-H522 lung
A549/ATCC NSCLC = system: A549/ATCC NSCLC
786-0 renal = system: 786-0 renal
COLO 205 colon = system: COLO 205 colon
DU-145 prostate = system: DU-145 prostate
K-562 leukemia = system: K-562 leukemia
MALME-3M melanoma = system: MALME-3M melanoma
MDA-MB-231 breast = system: MDA-MB-231 breast
RXF 393 renal = system: RXF 393 renal
SF-268 CNS = system: SF-268 CNS
SF-295 CNS = system: SF-295 CNS
SF-539 CNS = system: SF-539 CNS
UACC-257 melanoma = system: UACC-257 melanoma
M14 melanoma = system: M14 melanoma
HCT-15 colon = system: HCT-15 colon

Measured: growth

O=C(N/N=C/c1ccccc1O)C(O)(c1ccccc1)c1ccccc1
inactive: NCI-H23 lung 64.1% | NCI-H226 lung 71.1% | NCI-H322M lung 46% | HOP-62 NSCLC 59% | NCI-H460 lung 27.4% | NCI-H522 lung 27.9% | A549/ATCC NSCLC 52.8% | 786-0 renal 61.7% | COLO 205 colon 35.5% | DU-145 prostate 59.9% | K-562 leukemia 52.9% | MALME-3M melanoma 74% | MDA-MB-231 breast 60.5% | RXF 393 renal 85.2% | SF-268 CNS 46.8% | SF-539 CNS 60.6% | UACC-257 melanoma 68.6% | M14 melanoma 57.4% | HCT-15 colon 32%
active: SF-295 CNS -12.8%

CC(C)(Cl)CCC1=C(Cl)C(=O)c2ccccc2C1=O
active: NCI-H522 lung -29.7% | K-562 leukemia -20%
inactive: NCI-H23 lung 32.9% | NCI-H226 lung 62.8% | NCI-H322M lung 100% | HOP-62 NSCLC 59% | NCI-H460 lung 65.6% | A549/ATCC NSCLC 82% | 786-0 renal 101% | COLO 205 colon 84% | DU-145 prostate 104% | MALME-3M melanoma 128% | MDA-MB-231 breast 34.1% | RXF 393 renal 28.8% | SF-268 CNS 65.7% | SF-295 CNS 105% | SF-539 CNS 37.4% | UACC-257 melanoma 39.2% | M14 melanoma 63.9% | HCT-15 colon 22.7%

O=[P@@]1(c2ccccc2)O[C@H](COCc2ccccc2)[C@@H](OCc2ccccc2)[C@H](OCc2ccccc2)[C@H]1O
active: HOP-62 NSCLC 7.83% | SF-295 CNS -24.9%
inactive: NCI-H23 lung 64.4% | NCI-H226 lung 59% | NCI-H322M lung 86.9% | NCI-H460 lung 74.7% | NCI-H522 lung 42.2% | A549/ATCC NSCLC 83.3% | 786-0 renal 65.3% | COLO 205 colon 118% | DU-145 prostate 90.6% | K-562 leukemia 93.9% | MALME-3M melanoma 109% | MDA-MB-231 breast 73.2% | RXF 393 renal 50% | SF-268 CNS 43.6% | SF-539 CNS 58.1% | UACC-257 melanoma 88.4% | M14 melanoma 102% | HCT-15 colon 94.2%

COc1cc(Cl)cc(-c2nn(-c3cccc(NC(=O)Nc4ccc(Cl)c(C(F)(F)F)c4)c3)cc2-c2ccncc2)c1
active: NCI-H23 lung 0.301% | NCI-H226 lung -2.82% | NCI-H460 lung 2.76% | NCI-H522 lung -10.4% | A549/ATCC NSCLC 5.2% | 786-0 renal -4.76% | COLO 205 colon -48.3% | K-562 leukemia 8.93% | MALME-3M melanoma -19.8% | MDA-MB-231 breast -30.8% | RXF 393 renal -29.9% | SF-295 CNS -7.48% | SF-539 CNS -1.17% | UACC-257 melanoma -25.9% | M14 melanoma 3.99% | HCT-15 colon 7.28%
inactive: NCI-H322M lung 18.7% | HOP-62 NSCLC 13.5% | DU-145 prostate 15.2% | SF-268 CNS 22.9%

CSCCCNC(=O)c1ccc2c(c1)/C(=C/c1[nH]c(C)cc1C)C(=O)N2
active: 786-0 renal 6.49% | MALME-3M melanoma -9.58% | RXF 393 renal -31% | M14 melanoma 8.79%
inactive: NCI-H23 lung 28.6% | NCI-H226 lung 41.8% | NCI-H322M lung 50.4% | HOP-62 NSCLC 35.5% | NCI-H460 lung 30.8% | NCI-H522 lung 41% | A549/ATCC NSCLC 29.2% | COLO 205 colon 31.5% | DU-145 prostate 27.9% | K-562 leukemia 49.1% | MDA-MB-231 breast 20.9% | SF-268 CNS 31.6% | SF-295 CNS 29.2% | SF-539 CNS 13.2% | UACC-257 melanoma 48.9% | HCT-15 colon 22.5%

c1ccc([C@H]2CN3CCSC3=N2)cc1
inactive: NCI-H23 lung 96.8% | NCI-H226 lung 97.4% | NCI-H322M lung 101% | HOP-62 NSCLC 109% | NCI-H460 lung 114% | NCI-H522 lung 90.8% | A549/ATCC NSCLC 102% | 786-0 renal 99.3% | COLO 205 colon 106% | DU-145 prostate 92.1% | K-562 leukemia 91.8% | MALME-3M melanoma 92.3% | MDA-MB-231 breast 101% | RXF 393 renal 101% | SF-268 CNS 111% | SF-295 CNS 91.3% | SF-539 CNS 87.8% | UACC-257 melanoma 104% | M14 melanoma 85.8% | HCT-15 colon 108%

CC(C)(C#N)Nc1ccccc1
inactive: NCI-H23 lung 108% | NCI-H226 lung 95.8% | NCI-H322M lung 124% | HOP-62 NSCLC 108% | NCI-H460 lung 109% | NCI-H522 lung 94.1% | A549/ATCC NSCLC 96.9% | 786-0 renal 101% | COLO 205 colon 109% | DU-145 prostate 118% | K-562 leukemia 102% | MALME-3M melanoma 104% | MDA-MB-231 breast 100% | RXF 393 renal 101% | SF-268 CNS 113% | SF-295 CNS 77.7% | SF-539 CNS 96.2% | UACC-257 melanoma 98.5% | M14 melanoma 107% | HCT-15 colon 99%

O=C(Nc1cccc(-n2cc(-c3ccncc3)c(-c3cc(O)cc(Cl)c3)n2)c1)c1cc(C(F)(F)F)cc(C(F)(F)F)c1
active: MDA-MB-231 breast -34.6% | RXF 393 renal -10.3%
inactive: NCI-H23 lung 42.7% | NCI-H226 lung 96% | NCI-H322M lung 74.1% | HOP-62 NSCLC 58.3% | NCI-H460 lung 19.9% | NCI-H522 lung 17.8% | A549/ATCC NSCLC 27.3% | 786-0 renal 55.1% | COLO 205 colon 38.7% | DU-145 prostate 62.1% | K-562 leukemia 20.4% | MALME-3M melanoma 61.7% | SF-268 CNS 69.4% | SF-295 CNS 15% | SF-539 CNS 75.5% | UACC-257 melanoma 71% | M14 melanoma 24.5% | HCT-15 colon 30.1%

Cc1ccc(S(=O)(=O)Oc2ccc3c4c(c(=O)oc3c2)CCCCC4)cc1
inactive: NCI-H23 lung 62.9% | NCI-H226 lung 55.9% | NCI-H322M lung 95.1% | HOP-62 NSCLC 81% | NCI-H460 lung 37.2% | NCI-H522 lung 57.9% | A549/ATCC NSCLC 40.9% | 786-0 renal 66.6% | COLO 205 colon 28.5% | DU-145 prostate 87.8% | K-562 leukemia 36.7% | MALME-3M melanoma 71.9% | MDA-MB-231 breast 74.5% | RXF 393 renal 68.6% | SF-268 CNS 77.2% | SF-295 CNS 48.7% | SF-539 CNS 39.8% | UACC-257 melanoma 32% | M14 melanoma 71% | HCT-15 colon 41.3%

C#Cc1ccc(-n2c(/C=C/c3ccc(Cl)c(F)c3)nc3ncccc3c2=O)cc1
inactive: NCI-H23 lung 18.3%
active: NCI-H226 lung -74.5% | NCI-H322M lung -25% | HOP-62 NSCLC -57.6% | NCI-H460 lung -25.8% | NCI-H522 lung -66.7% | A549/ATCC NSCLC -8.32% | 786-0 renal 7.88% | COLO 205 colon -90.2% | DU-145 prostate 3.49% | K-562 leukemia -8.5% | MALME-3M melanoma -60.4% | MDA-MB-231 breast -29.8% | RXF 393 renal -76.2% | SF-268 CNS -61.9% | SF-295 CNS -60.1% | SF-539 CNS 1.03% | UACC-257 melanoma -65.1% | M14 melanoma -9.7% | HCT-15 colon 2.43%

COc1ccc(-c2cc(-c3ccc(N(C)C)cc3)c(C#N)c(N3CCCC3)n2)cc1
inactive: NCI-H23 lung 93.6% | NCI-H226 lung 82.5% | NCI-H322M lung 92.3% | HOP-62 NSCLC 99.7% | NCI-H460 lung 69.9% | NCI-H522 lung 69.4% | A549/ATCC NSCLC 77.2% | 786-0 renal 95.6% | COLO 205 colon 65.9% | DU-145 prostate 86.8% | K-562 leukemia 69.3% | MALME-3M melanoma 122% | MDA-MB-231 breast 64.1% | SF-268 CNS 96.7% | SF-295 CNS 93.8% | SF-539 CNS 88.8% | UACC-257 melanoma 88% | M14 melanoma 73.3% | HCT-15 colon 71.4%
active: RXF 393 renal -2.09%

COc1cc(/C=C/C(=O)c2ccc(Cl)cc2)ccc1OS(=O)(=O)c1ccc(C)cc1
inactive: NCI-H23 lung 99.3% | NCI-H226 lung 98.5% | NCI-H322M lung 96.7% | HOP-62 NSCLC 95.1% | NCI-H460 lung 103% | NCI-H522 lung 81.7% | A549/ATCC NSCLC 99.9% | 786-0 renal 102% | COLO 205 colon 110% | DU-145 prostate 105% | K-562 leukemia 14.9% | MALME-3M melanoma 101% | MDA-MB-231 breast 90.9% | RXF 393 renal 117% | SF-268 CNS 102% | SF-295 CNS 94.2% | SF-539 CNS 111% | UACC-257 melanoma 110% | M14 melanoma 105% | HCT-15 colon 66%

CCOC(=O)c1ccc(NC(=O)Nc2ncc(Cl)cc2Cl)cc1
active: NCI-H522 lung -37.6%
inactive: NCI-H23 lung 93.9% | NCI-H226 lung 95.3% | NCI-H322M lung 99.3% | HOP-62 NSCLC 104% | NCI-H460 lung 93.3% | A549/ATCC NSCLC 40.7% | 786-0 renal 92.9% | COLO 205 colon 130% | DU-145 prostate 111% | K-562 leukemia 79.4% | MALME-3M melanoma 111% | MDA-MB-231 breast 94% | RXF 393 renal 100% | SF-268 CNS 104% | SF-295 CNS 96.5% | SF-539 CNS 96.2% | UACC-257 melanoma 14.7% | M14 melanoma 94.7% | HCT-15 colon 102%

Cc1ccc(Nc2nnc(-c3cc(-c4ccncc4)n(-c4ccccc4)n3)s2)cc1
inactive: NCI-H23 lung 90.5% | NCI-H226 lung 86.2% | NCI-H322M lung 98.7% | HOP-62 NSCLC 114% | NCI-H460 lung 56.8% | NCI-H522 lung 84.5% | A549/ATCC NSCLC 60.5% | 786-0 renal 41.9% | COLO 205 colon 73.8% | DU-145 prostate 107% | K-562 leukemia 27% | MALME-3M melanoma 74.8% | MDA-MB-231 breast 18.9% | RXF 393 renal 57.5% | SF-268 CNS 113% | SF-295 CNS 21.9% | SF-539 CNS 91.6% | UACC-257 melanoma 110% | M14 melanoma 61.9%
active: HCT-15 colon 9.74%

O=C1/C(=C\c2ccccc2)CN(C(=O)c2ccccc2)C/C1=C\c1ccccc1
inactive: NCI-H23 lung 57.5% | NCI-H226 lung 37.3% | NCI-H322M lung 75.8% | HOP-62 NSCLC 37.1% | NCI-H460 lung 60.1% | A549/ATCC NSCLC 61.1% | COLO 205 colon 41.5% | DU-145 prostate 24.6% | SF-268 CNS 23.6% | SF-295 CNS 15.7% | SF-539 CNS 69.4%
active: NCI-H522 lung -0.751% | 786-0 renal 2.68% | K-562 leukemia 2.41% | MALME-3M melanoma -37.5% | MDA-MB-231 breast 7.59% | RXF 393 renal -21.2% | UACC-257 melanoma 4.53% | M14 melanoma -49.5% | HCT-15 colon -18.6%
